From the supplement of paper PMC8007513
Structures can show the parent of a compound that is named as a salt. ± gives the standard error. About 130 (10%) of roughly 1,300 compounds showed an effect of 50% or more. Many of the other results were omitted from the sample, so strong results are more common in it than they were.

Test system: Trichoderma virens ATCC 9645
Assay: growth yield (OD600) with compound + IPBC relative to untreated control; higher = less growth inhibition
Conditions: compound concentration: 100 uM, IPBC concentration: 200 ng/ml
How it was run: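 Trichoderma virens ATCC 9645 spores from 7-day potato dextrose agar plates were suspended in potato dextrose broth at 15,000 spores ml^−1. Aliquots of 100 μl with library compounds at 100 μM final, with or without a co-applied biocide at 200 ng ml^−1, were grown in 96-well plates at 30 °C. OD600 was read at 40 h and 72 h on a BioTek EL800. Growth is expressed relative to the control without either agent, as means of duplicate screens.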

Row | SMILES | growth yield (40 h) [%] | growth yield (72 h) [%]
1 | CC(C(=O)O)c1ccc2c(c1)Cc1cccnc1O2 (stereo not drawn) [Pranoprofen] + CCCCNC(=O)OCC#CI [3-iodo-2-propynyl butylcarbamate (IPBC)] | 92 ± 8.7 | 90.6 ± 3.8
2 | CC[C@H]1OC(=O)[C@H](C)[C@@H](O[C@H]2C[C@@](C)(OC)[C@@H](O)[C@H](C)O2)[C@H](C)[C@@H](O[C@@H]2O[C@H](C)C[C@H](N(C)C)[C@H]2O)[C@](C)(OC)C[C@@H](C)C(=O)[C@H](C)[C@@H](O)[C@]1(C)O [Clarithromycin] + CCCCNC(=O)OCC#CI [3-iodo-2-propynyl butylcarbamate (IPBC)] | 91.65 ± 0.79 | 92.1
3 | CN(C)CCN(Cc1ccccc1)c1ccccn1 [Tripelennamine hydrochloride] + CCCCNC(=O)OCC#CI [3-iodo-2-propynyl butylcarbamate (IPBC)] | 95 ± 3.5 | 95.2 ± 1.9
4 | CC(=C(CCO)SSCC1CCCO1)N(C=O)Cc1cnc(C)nc1N (stereo in doubt) [Fursultiamine Hydrochloride] + CCCCNC(=O)OCC#CI [3-iodo-2-propynyl butylcarbamate (IPBC)] | 104 ± 4.3 | 102 ± 3.2
5 | Nc1c2ccccc2nc2ccccc12 [Aminacrine] + CCCCNC(=O)OCC#CI [3-iodo-2-propynyl butylcarbamate (IPBC)] | 85.5 ± 5.4 | 96.3 ± 3.4
6 | CC(C)(C)NC(=O)[C@H]1CC[C@H]2[C@@H]3CC[C@H]4NC(=O)C=C[C@]4(C)[C@H]3CC[C@]12C [Finasteride] + CCCCNC(=O)OCC#CI [3-iodo-2-propynyl butylcarbamate (IPBC)] | 84.2 ± 7.9 | 87.5 ± 6.7
7 | CNS(=O)(=O)Cc1ccc2[nH]cc(CCN(C)C)c2c1 [Sumatriptan succinate] + CCCCNC(=O)OCC#CI [3-iodo-2-propynyl butylcarbamate (IPBC)] | 92 ± 11 | 91.3 ± 7.7
8 | Oc1c(I)cc(Cl)c2cccnc12 [Clioquinol] + CCCCNC(=O)OCC#CI [3-iodo-2-propynyl butylcarbamate (IPBC)] | 11.4 | 5.66 ± 0.21
9 | C1N2CN3CN1CN(C2)C3 [Methenamine] + CCCCNC(=O)OCC#CI [3-iodo-2-propynyl butylcarbamate (IPBC)] | 89 ± 1.3 | 93.13 ± 0.84
10 | Nc1ncn(C2OC(CO)C(O)C2O)c(=O)n1 (stereo not drawn) [Azacytidine-5] + CCCCNC(=O)OCC#CI [3-iodo-2-propynyl butylcarbamate (IPBC)] | 67.2 ± 3 | 91.9 ± 1.1
11 | OCc1cc(C(O)CNCCCCCCOCCCCc2ccccc2)ccc1O (stereo not drawn) [Salmeterol] + CCCCNC(=O)OCC#CI [3-iodo-2-propynyl butylcarbamate (IPBC)] | 34.9 ± 1.6 | 75.1 ± 3.4
12 | CC[C@H]1OC(=O)[C@H](C)[C@@H](O[C@H]2C[C@@](C)(OC)[C@@H](O)[C@H](C)O2)[C@H](C)[C@@H](O[C@@H]2O[C@H](C)C[C@H](N(C)C)[C@H]2O)[C@](C)(O)C[C@@H](C)CN(C)[C@H](C)[C@@H](O)[C@]1(C)O [Azithromycin] + CCCCNC(=O)OCC#CI [3-iodo-2-propynyl butylcarbamate (IPBC)] | 108.7 ± 0.95 | 106 ± 0.32
13 | Cc1cccc(C)c1NC1=NCCCS1 [Xylazine] + CCCCNC(=O)OCC#CI [3-iodo-2-propynyl butylcarbamate (IPBC)] | 84.3 ± 4.3 | 88.8 ± 2.8
14 | CCCCS(=O)(=O)N[C@@H](Cc1ccc(OCCCCC2CCNCC2)cc1)C(=O)O [Tirofiban hydrochloride] + CCCCNC(=O)OCC#CI [3-iodo-2-propynyl butylcarbamate (IPBC)] | 85.5 ± 1.9 | 91.3 ± 0.94
15 | Cc1c(O)c(=O)n(-c2ccccc2)n1C [Antipyrine, 4-hydroxy] + CCCCNC(=O)OCC#CI [3-iodo-2-propynyl butylcarbamate (IPBC)] | 91.5 ± 2.2 | 92.2 ± 1.4
16 | CC[C@H]1OC(=O)[C@H](C)[C@@H](O[C@H]2C[C@@](C)(OC)[C@@H](O)[C@H](C)O2)[C@H](C)[C@@H](O[C@@H]2O[C@H](C)C[C@H](N(C)C)[C@H]2O)[C@](C)(O)C[C@@H](C)C(=O)[C@H](C)[C@@H](O)[C@]1(C)O [Erythromycin] + CCCCNC(=O)OCC#CI [3-iodo-2-propynyl butylcarbamate (IPBC)] | 45.3 ± 0.79 | 50.8 ± 0.84
17 | CC(=O)OC1CN2CCC1CC2 (stereo not drawn) [Aceclidine Hydrochloride] + CCCCNC(=O)OCC#CI [3-iodo-2-propynyl butylcarbamate (IPBC)] | 80.85 ± 0.79 | 86.84 ± 0.21
18 | CC(C)(C)NCC(O)c1ccc(O)c(CO)c1 (stereo not drawn) [Salbutamol] + CCCCNC(=O)OCC#CI [3-iodo-2-propynyl butylcarbamate (IPBC)] | 85.93 ± 0.16 | 93 ± 0.94
19 | CC(C)(CO)C(O)C(=O)NCCCO (stereo not drawn) [Panthenol (D)] + CCCCNC(=O)OCC#CI [3-iodo-2-propynyl butylcarbamate (IPBC)] | 87.2 ± 0.48 | 90.09 ± 0.52
20 | Nc1ccc(/N=N/c2ccccc2)c(N)n1 [Phenazopyridine hydrochloride] + CCCCNC(=O)OCC#CI [3-iodo-2-propynyl butylcarbamate (IPBC)] | 7.15 ± 0.48 | 13.5 ± 1.8
21 | Cc1cn([C@H]2C=C[C@@H](CO)O2)c(=O)[nH]c1=O [Stavudine] + CCCCNC(=O)OCC#CI [3-iodo-2-propynyl butylcarbamate (IPBC)] | 98.5 ± 15 | 97.6 ± 9.5
22 | CC(C)(C)NC[C@H](O)c1ccc(O)c(CO)c1 [Levalbuterol hydrochloride] + CCCCNC(=O)OCC#CI [3-iodo-2-propynyl butylcarbamate (IPBC)] | 86.2 ± 2.4 | 90.3 ± 2.6
23 | CO/N=C(\C(=O)N[C@@H]1C(=O)N2C(C(=O)O)=C(COC(N)=O)CS[C@H]12)c1ccco1 [Cefuroxime sodium salt] + CCCCNC(=O)OCC#CI [3-iodo-2-propynyl butylcarbamate (IPBC)] | 92.13 ± 0.64 | 92.2 ± 2
24 | Oc1c(Cl)cc(Cl)c2cccnc12 [Chloroxine] + CCCCNC(=O)OCC#CI [3-iodo-2-propynyl butylcarbamate (IPBC)] | 1.27 ± 0.95 | 1.89 ± 0.21
